Bioassay records deposited in PubChem by National Center for Advancing Translational Sciences (NCATS).
Marburg entry inh – Marburg virus entry inhibition; Potency, µM (series often up to 37.8 µM), inactives show top-dose activity change, negative = inhibition, most hits filed as inhibitors; Marburg virus pseudotyped entry inhibition, cell reporter; AID 540276; actives 1.8% (n = 300,000); calls by dose curve; tested in HEK293 cells; further: potency means the concentration at half of the fitted maximal effect
HCMV antiviral – blocks human cytomegalovirus replication | HFF cells, HCMV-luciferase reporter, 72 h; hits give low values | activity change, negative = inhibition, % at 57.5 µM | actives 4.5% (n = 410,000) | AID 1259415; in the data active means activity change below about -60%; inconclusive means no clear call, values can overlap the other calls; inactive means above about -39%
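Inhibition of viral replication was scored as loss of reporter luminescence in HFFs infected with HCMV-luciferase (MOI 1 PFU/cell) for 72 h; compounds tested at 2 doses, normalized to buffer and Salinomycin controls.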
Vaccinia mCherry – vaccinia inhibition (mCherry reporter) | Vaccinia virus mCherry reporter infection, fluorescence | AID 720579 | actives 0.63% (n = 310,000) | Potency, µM (top dose mostly 36.5 µM), for inactives: at the highest dose activity change, negative = inhibition, hits mostly inhibitors; calls by dose curve; tested in A549 cells; further: potency means the concentration at half of the fitted maximal effect; nearly all actives have a fitted effect of over 35% in size
VACV Venus inh – inhibitors of vaccinia virus (Venus reporter). Vaccinia virus Venus reporter expression, fluorescence. Potency, µM (top dose mostly 36.5 µM), without a hit: top-dose activity change, negative = inhibition, hits mostly inhibitors. actives 0.46% (n = 330,000); calls by dose curve; tested in A549 cells; further: potency means the concentration at half of the fitted maximal effect; nearly all actives have a fitted effect of over 30% in size
HCV inh – HCV inhibition; Huh7.5.1 HCVcc-Cre infection, luciferase reporter, 44 h; Potency, µM (series often up to 41.8 µM), without a hit: at the top dose activity change, negative = inhibition, most hits filed as inhibitors; actives 3.4% (n = 340,000); AID 651820; active means well fitted inhibition curve with a large enough effect; inconclusive means small, poorly fitted or top-dose-only effect, or another doubt; inactive means no such curve, though single readings can be large or run the other way; further: potency means the concentration at half of the fitted maximal effect
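Compounds are dispensed onto cells plated 4 h earlier at 1,000 per well, with HCVcc-Cre virus (about 0.5 moi) added next. Following 44 h of culture, luminescent signal is measured for 15 sec after 15 min with substrate at room temperature.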
LASV entry inh – blocks Lassa virus binding to or entry into cells; Lassa virus pseudotype entry inhibition, cell reporter; actives 1.2% (n = 300,000); Potency, µM (series often up to 37.9 µM), for inactives: top-dose activity change, negative = inhibition, hits mostly inhibitors; calls by dose curve; tested in HEK293 cells; further: potency means the concentration at half of the fitted maximal effect; nearly all actives have a fitted effect of over 50% in size
The depositor's hits bear a star; [ ] = another dose, or the depositor's remark. The list is not random: actives were taken first. Their share in the collection is about 7.8%. On the % scale 0 is the no-effect control and ±100 the full control effect.

For CCOC(=O)Nc1ccc2nc(Sc3ccc(Cl)cc3)sc2c1 the results were HCMV antiviral -34, Vaccinia mCherry inconclusive, VACV Venus inh inconclusive and HCV inh 14µM*.
`CC(C)Oc1ccc(C(=O)Nc2nonc2-c2ccc(OC(C)C)cc2)cc1` gave Marburg entry inh 3%[46.1 µM], HCMV antiviral 62, Vaccinia mCherry -16%, VACV Venus inh -21% and LASV entry inh inconclusive.
Cc1ccccc1Nc1cc2ccccc2c(=O)[nH]1 was read as Marburg entry inh -19%[46.1 µM], VACV Venus inh 10µM*, HCV inh -24% and LASV entry inh 14%.
`CCn1ccnc1CN1CCCC(C(=O)c2cc(C)c(OC)c(C)c2)C1` (stereo not drawn) gave HCMV antiviral -32 and HCV inh inconclusive.
For Nc1cccc(C#Cc2ccc3c(c2)C(=O)/C(=C/c2ccsc2)O3)c1 the results were HCMV antiviral 4, Vaccinia mCherry inconclusive, VACV Venus inh -7% and HCV inh 2.5µM*.
Screening CC(=O)c1ccc(N2CCN(S(=O)(=O)c3c(C)nc4sc(C)cn4c3=O)CC2)cc1 returned HCMV antiviral 1, Vaccinia mCherry -21%, VACV Venus inh -14% and LASV entry inh 0%[46.1 µM].
`Cc1ccc(C(=O)NCC(c2ccc(Cl)cc2)N2CCCCC2)cc1` (stereo not drawn) gave Marburg entry inh inconclusive, HCMV antiviral -5, Vaccinia mCherry -8%, VACV Venus inh -7% and LASV entry inh -1%[46.1 µM].
`CC1CN(S(=O)(=O)c2ccc(C(=O)Nc3nc(-c4cc5ccccc5o4)cs3)cc2)CC(C)O1` (stereo not drawn) gave Marburg entry inh inconclusive, HCMV antiviral -26, Vaccinia mCherry inconclusive, VACV Venus inh -10%, HCV inh inconclusive and LASV entry inh inconclusive.
For CCCCCn1c(Sc2nc3ccccc3s2)nc2c1c(=O)[nH]c(=O)n2C the results were Marburg entry inh inconclusive, HCMV antiviral 17, Vaccinia mCherry 10µM*, VACV Venus inh 10µM*, HCV inh 8.9µM* and LASV entry inh inconclusive.
Screening COc1ccccc1NC(=O)NCc1ccco1 returned Marburg entry inh 8%[46.1 µM], HCMV antiviral -30, Vaccinia mCherry -12%, VACV Venus inh -19%, HCV inh inconclusive and LASV entry inh inconclusive.
For O=c1[nH]c2ccccc2n1C1CCN(C(c2cccs2)c2nnnn2-c2ccc3c(c2)OCCO3)CC1 (stereo not drawn) the results were HCMV antiviral -80*, Vaccinia mCherry inconclusive and VACV Venus inh inconclusive.
Screening COc1ccc2cc(C(=O)NCc3ccc4c(c3)CCN4C(=O)c3ccc(C)cc3)[nH]c2c1 returned HCMV antiviral 67, Vaccinia mCherry -29%, VACV Venus inh -23% and LASV entry inh 1%[46.1 µM].
Screening Cc1nc(-c2cccc(F)c2)sc1CCNC(=O)c1c(F)cccc1Cl returned HCMV antiviral -26, Vaccinia mCherry -1%, VACV Venus inh -4% and LASV entry inh 2%[46.1 µM].
Screening CCc1ccc(NC(=O)CCC(=O)N2CCSc3ccccc32)cc1 returned HCMV antiviral -17, Vaccinia mCherry -12%, VACV Venus inh -3% and HCV inh -23%.
Screening C[C@H](NC(=O)OCc1ccccc1)C(=O)OCN1C(=O)c2ccccc2C1=O returned Marburg entry inh -6%.
For S=C(Nc1ccc(Cl)cc1)NC1CCCCC1 the results were Marburg entry inh -29%[46.1 µM], HCMV antiviral -30, Vaccinia mCherry -4%, VACV Venus inh -8%, HCV inh -10% and LASV entry inh inconclusive.
Screening COc1cc(NC(=O)c2ccc(C(=O)Nc3cc(OC)c(Cl)cc3OC)cc2)c(OC)cc1Cl returned HCMV antiviral 7, Vaccinia mCherry 9%, VACV Venus inh 3% and LASV entry inh 4%[46.1 µM].
Screening CC(=O)N(C1=C(Cl)C(=O)c2ccccc2C1=O)C1CCCCC1 returned Marburg entry inh inconclusive, HCMV antiviral -103*, Vaccinia mCherry inconclusive, VACV Venus inh inconclusive, HCV inh 7.9µM* and LASV entry inh 13µM*.
CCOC(=O)c1cc(-c2ccc(OC)cc2)nn1Cc1ccccc1 was read as Marburg entry inh inconclusive, HCMV antiviral 108, Vaccinia mCherry -13%, VACV Venus inh -6% and LASV entry inh 2%[46.1 µM].
Screening COc1ccc(S(=O)(=O)N2CCOCC2)cc1NC(=O)Cc1sc(C)nc1-c1ccc(F)cc1 returned Marburg entry inh 19%, HCMV antiviral -23, Vaccinia mCherry -19%, VACV Venus inh -12%, HCV inh -26% and LASV entry inh inconclusive.
CCN1CCN(c2ncnc3ccc(Br)cc23)CC1 was read as Marburg entry inh -21%, HCMV antiviral -67*, Vaccinia mCherry 0%, VACV Venus inh -8%, HCV inh -9% and LASV entry inh -2%.
Screening S=C(NCCCc1ccccc1)Nc1ccccc1 returned Marburg entry inh 7%[46.1 µM], HCMV antiviral -39, Vaccinia mCherry -13%, VACV Venus inh -15%, HCV inh -7% and LASV entry inh -20%[46.1 µM].
Screening N/C(Cc1cccc2ccccc12)=N\OC(=O)c1cccs1 returned Marburg entry inh 4%, Vaccinia mCherry -2%, VACV Venus inh -8%, HCV inh 6% and LASV entry inh 3%.
Screening CCOc1ccc(S(=O)(=O)N2CCCCC2)cc1NC(=O)C1COc2ccccc2O1 (stereo not drawn) returned Marburg entry inh inconclusive, HCMV antiviral -38, Vaccinia mCherry -12%, VACV Venus inh -21%, HCV inh 10µM* and LASV entry inh -18%.
CCOc1ccccc1CNC(=O)CCC(=O)N1CCSc2ccccc21 was read as HCMV antiviral -75*, Vaccinia mCherry -11%, VACV Venus inh -14% and LASV entry inh -3%[46.1 µM].
CC12CCC(=O)N1C(C(=O)Nc1nc(-c3ccccc3Cl)cs1)CS2 (stereo not drawn) was read as Marburg entry inh inconclusive, HCMV antiviral 2, Vaccinia mCherry inconclusive, VACV Venus inh inconclusive, HCV inh 10µM* and LASV entry inh -19%.
`O=C(CNC(=O)c1ccco1)OCC(=O)c1ccc([N+](=O)[O-])cc1` gave Marburg entry inh 4%[46.1 µM], HCMV antiviral -64*, Vaccinia mCherry inactive, VACV Venus inh -2%, HCV inh 1% and LASV entry inh -17%.
Screening CCCCCCc1cc2cc(-c3nnc(-c4cc(OC)c(OC)c(OC)c4)o3)c(=O)oc2cc1O returned Marburg entry inh -2%, HCV inh inconclusive and LASV entry inh 3%.
`c1ccc(-c2cc3c(Nc4ccc5c(c4)OCCO5)nccc3[nH]2)cc1` gave HCMV antiviral 0.
Screening CC(C)(c1ccccc1)c1ccc(OCC(O)CNC2CCN(Cc3ccccc3)CC2)cc1 (stereo not drawn) returned Marburg entry inh inconclusive, HCMV antiviral -113*, Vaccinia mCherry -13%, VACV Venus inh inconclusive and HCV inh 8.9µM*.
